Reference: PubChem BioAssay (Tox21)
Several values for one entry are separate records, joined by “and”; a condition that tells them apart may be missing. Equal entries are not always repeated. Records with an inconclusive call do not appear. A call without a number means that no potency is given here. Activity calls are given as the source filed them. Unless noted, calls follow the shape of the dose curve; as a rule, active = well fitted curve in the direction sought with a large enough effect in the repeat runs; inconclusive = weak or mixed curves; inactive = no such curve, though single readings can be large; an effect the other way counts as inactive or inconclusive.

Key:
[1] = biological target: Luciferin 4-monooxygenase (Photinus pyralis) (UniProt P08659); assay: qHTS assay to identify small molecule inhibitors of firefly luciferase (AID 1224835); also: nearly all actives have a fitted effect of over 25% in size; also: potency is read from the fitted curve at half-maximal effect
How it was run: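 Inhibition of purified Photinus luciferase is measured by luminescence. Substrate levels (D-luciferin, ATP) sit at their KM values. Each compound is tested in a concentration series.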

[2] = qHTS assay to identify small molecule agonists of the constitutive androstane receptor (CAR) signaling pathway - cell viability counter screen (AID 1224836); also: nearly all actives have a fitted effect of over 45% in size; also: potency is read from the fitted curve at half-maximal effect
How it was run: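 Fluorescence from CellTiter-Fluor indicates live cells after 23 h exposure. The human hepatoma line expresses hCAR and a CYP2B6-2.2kb reporter. Incubation medium contains 0.75 uM PK11195 (final).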

[3] = biological target: Nuclear receptor subfamily 1 group I member 3 (Homo sapiens) (UniProt Q14994); assay: qHTS assay to identify small molecule antagonists of the constitutive androstane receptor (CAR) signaling pathway (AID 1224838);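 also: HepG2 cells stably expressing hCAR with CYP2B6 luciferase reporter stimulated by CITCO; nearly all actives have a fitted effect of over 40% in size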
How it was run: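 Antagonism measured as luciferase signal (ONE-Glo, 30 min, room temperature) in CAR-stimulated cells: HepG2-CYP2B6-hCAR double-stable line exposed 24 hr at 37 C to compound in a 15-point series plus 50 nM CITCO.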

[4] = biological target: Nuclear receptor subfamily 1 group I member 3 (Homo sapiens) (UniProt Q14994); assay: qHTS assay to identify small molecule agonists of the constitutive androstane receptor (CAR) signaling pathway (AID 1224839); also: nearly all actives have a fitted effect of over 15% in size; also: potency is read from the fitted curve at half-maximal effect
How it was run: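 Stable hCAR/CYP2B6-2.2kb HepG2 line in DMEM with 10% FBS; compounds (15 concentrations) and 0.75 uM PK11195 final, 24 h at 37 C/5% CO2, then ONE-Glo luminescence after 30 min.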

[5] = qHTS assay to identify small molecule antagonists of the estrogen related receptor signaling pathway with the pleiotropic PPARgamma coactivator (PGC) from Tox21 10K library - cell viability counter screen (AID 1224840; active = well fitted cell-killing curve with a large enough effect in the repeat runs, not every such curve was filed as active; also: nearly all actives have a fitted effect of over 40% in size)
How it was run: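 Counter-screen for cytotoxicity: after 17.5 h compound exposure at 37 C, CellTiter-Fluor reagent added to PGC/ERR cells for 30 min and fluorescence read. Cells were seeded at 2,000 per well 6 h before dosing.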

[6] = biological target: Thyrotropin receptor (Homo sapiens) (UniProt P16473); assay: qHTS assay to identify small molecule agonists of the thyroid stimulating hormone receptor (TSHR) signaling pathway (AID 1224843; calls by dose curve; also: nearly all actives have a fitted effect of over 45% in size)
How it was run: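 Agonist activity read as cAMP rise via d2/cryptate HTRF competition, 1 h room-temperature detection, in HEK293 cells expressing TSHR. Fifteen-point titrations, each run in triplicate, with a 30 min room-temperature incubation beforehand.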

[7] = qHTS assay to identify small molecule agonists of the hypoxia (HIF-1) signaling pathway - cell viability counter screen (AID 1224844; calls by dose curve; also: nearly all actives have a fitted effect of over 50% in size)
How it was run: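 Cytotoxicity measured by CellTiter-Glo ATP luminescence in the wells also read for beta-lactamase signal. Cells were HRE-bla ME-180 (2,000/well, 0.5% dialyzed FBS), exposed to compounds for 17 h at 37C.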

[8] = qHTS assay to identify small molecule antagonists of the constitutive androstane receptor (CAR) signaling pathway - cell viability counter screen (AID 1224837); also: series mostly up to about 92 µM; nearly all actives have a fitted effect of over 45% in size
How it was run: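 Cytotoxicity counter-screen: CellTiter-Fluor fluorescence after 23 h compound exposure (15-point qHTS) in double-stable HepG2-CYP2B6-hCAR cells, with 50 nM CITCO added.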

[9] = qHTS assay to identify small molecule antagonists of the estrogen related receptor signaling pathway with the pleiotropic PPARgamma coactivator (PGC) from Tox21 10K library (AID 1224841; call rule not given here; also: series mostly up to about 92 µM; actives are mostly falling curves and most rising ones were filed inactive; nearly all actives have a fitted effect of over 50% in size)
How it was run: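 Luminescence (One-Glo, 30 min at room temperature) after 18 h compound treatment at 37 C of PGC/ERR reporter cells plated at 2,000 cells/well and settled 6 h beforehand.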

[10] = qHTS assay to identify small molecule agonists of the estrogen related receptor signaling pathway with the pleiotropic PPARgamma coactivator (PGC) from Tox21 10K library (AID 1224842); also: nearly all actives have a fitted effect of over 15% in size
How it was run: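 Luminescence from One-Glo (30 min, room temperature) measured after PGC/ERR cells had 18 h at 37 C with pinned compound (23 nL in DMSO). Cells had been seeded at 2,000 per well and pre-incubated 6 h.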

Chain of Nuclear receptor subfamily 1 group I member 3 (Homo sapiens) (Q14994 whole entry, looked up): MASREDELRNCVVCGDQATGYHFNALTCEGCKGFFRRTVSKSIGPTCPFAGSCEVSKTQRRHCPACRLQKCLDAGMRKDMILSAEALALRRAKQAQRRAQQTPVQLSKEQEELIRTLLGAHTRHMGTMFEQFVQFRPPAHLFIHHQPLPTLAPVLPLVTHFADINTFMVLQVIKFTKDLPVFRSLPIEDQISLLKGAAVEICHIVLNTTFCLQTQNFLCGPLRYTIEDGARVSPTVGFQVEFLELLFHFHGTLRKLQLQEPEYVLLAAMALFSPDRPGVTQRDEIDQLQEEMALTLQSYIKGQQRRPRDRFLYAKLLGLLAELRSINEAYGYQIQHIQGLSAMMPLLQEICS
Chain of Luciferin 4-monooxygenase (Photinus pyralis) (P08659 whole entry, looked up): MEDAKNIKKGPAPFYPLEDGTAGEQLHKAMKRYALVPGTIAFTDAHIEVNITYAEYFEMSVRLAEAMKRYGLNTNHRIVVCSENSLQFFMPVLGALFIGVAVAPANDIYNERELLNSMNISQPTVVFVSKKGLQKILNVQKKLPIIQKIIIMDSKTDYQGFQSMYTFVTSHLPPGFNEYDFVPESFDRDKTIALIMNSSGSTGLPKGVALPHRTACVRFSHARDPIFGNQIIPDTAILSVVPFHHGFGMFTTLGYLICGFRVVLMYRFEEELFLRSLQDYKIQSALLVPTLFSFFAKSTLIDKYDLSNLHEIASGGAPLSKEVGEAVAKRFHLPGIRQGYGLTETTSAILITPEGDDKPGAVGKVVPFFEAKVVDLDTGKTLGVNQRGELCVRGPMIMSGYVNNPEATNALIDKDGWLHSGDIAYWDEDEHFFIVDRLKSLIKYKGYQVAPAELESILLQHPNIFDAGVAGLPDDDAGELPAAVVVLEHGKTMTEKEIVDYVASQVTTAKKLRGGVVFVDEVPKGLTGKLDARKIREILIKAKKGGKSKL
Chain of Thyrotropin receptor (Homo sapiens) (P16473 whole entry, looked up): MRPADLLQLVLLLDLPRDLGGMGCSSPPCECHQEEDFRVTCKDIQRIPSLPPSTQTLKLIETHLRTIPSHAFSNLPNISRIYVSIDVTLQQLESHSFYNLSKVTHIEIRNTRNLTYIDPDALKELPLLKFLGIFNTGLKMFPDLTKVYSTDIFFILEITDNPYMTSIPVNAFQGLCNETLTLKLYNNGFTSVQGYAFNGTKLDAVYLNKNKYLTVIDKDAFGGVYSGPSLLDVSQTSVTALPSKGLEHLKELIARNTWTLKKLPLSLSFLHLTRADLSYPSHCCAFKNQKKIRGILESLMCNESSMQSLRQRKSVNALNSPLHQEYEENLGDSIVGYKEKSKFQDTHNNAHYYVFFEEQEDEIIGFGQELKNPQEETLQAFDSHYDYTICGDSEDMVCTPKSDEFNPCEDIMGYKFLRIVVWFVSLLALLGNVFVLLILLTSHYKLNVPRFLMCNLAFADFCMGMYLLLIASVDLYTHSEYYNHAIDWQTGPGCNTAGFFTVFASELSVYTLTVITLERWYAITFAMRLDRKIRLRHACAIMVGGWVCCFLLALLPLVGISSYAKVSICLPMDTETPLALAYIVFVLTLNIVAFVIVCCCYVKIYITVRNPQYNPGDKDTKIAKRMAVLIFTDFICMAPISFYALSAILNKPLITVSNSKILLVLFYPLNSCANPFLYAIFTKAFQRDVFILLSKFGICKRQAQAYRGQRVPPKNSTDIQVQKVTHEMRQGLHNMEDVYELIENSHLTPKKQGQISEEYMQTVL

Row | Structure (SMILES) | Potency [1] | Potency [2] | Potency [3] | Potency [4] | Potency [5] | Potency [6] | Potency [7] | Potency [8] | Potency [9] | Potency [10]
1 | CC1COc2ccccc2N1C(=O)C(Cl)Cl (stereo not drawn) | inactive | 27.3 µM (active) | inactive | 48.5 µM (active) | inactive | inactive | inactive |  |  | 
2 | OCC#CCO | inactive | inactive |  |  | inactive | inactive | inactive | inactive |  | 
3 | CS(=O)(=O)Nc1ccc([N+](=O)[O-])cc1Oc1ccccc1 |  |  |  | inactive |  | inactive | inactive | inactive | inactive | inactive
4 | Cc1cc(NS(=O)(=O)c2ccc(N)cc2)no1 |  | inactive | inactive | inactive | inactive | inactive | inactive | inactive |  | 
5 | CC(=O)[C@@]1(O)CC[C@H]2[C@@H]3CCC4=CC(=O)CC[C@]4(C)[C@H]3CC[C@@]21C | inactive |  |  |  | inactive | inactive | inactive |  |  | 
6 | Cc1cc(O)c2c(c1)C(=O)c1cc(O)cc(O)c1C2=O | 34.8 µM (active) and 31.7 µM (active) |  |  | 48.6 µM (active) | inactive | inactive | inactive | inactive | inactive | inactive
